Assay results: PubChem BioAssay (NCI)
About 79,000 compounds went through this panel and 15% of them were active in at least one assay; those are over-represented in the sample as a whole. Cut-off read from the data, not from the text of the source: active = growth inhibition above about 70%; inactive = the rest.

Experiments:
[1] = NCI Yeast Anticancer Drug Screen. Data for the rad50 strain (AID 155);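 note: 0% = growth of vehicle-only cultures of the same strain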; details: S. cerevisiae rad50 strain growth inhibition; at 50.0 µM; active compounds read high
How it was run: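 Growth of the mutant yeast was measured after compound exposure and referenced to vehicle-treated cultures.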

[2] = NCI Yeast Anticancer Drug Screen. Data for the mec2-1 strain (AID 157); details: S. cerevisiae mec2-1 strain, at 50.0 µM, active compounds read high
How it was run: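 Compounds were applied to mec2-1 yeast cells. Their growth was then compared with that of vehicle-treated cultures to give growth inhibition.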

[3] = NCI Yeast Anticancer Drug Screen. Data for the sgs1 mgt1 strain (AID 161);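 note: 0% = growth of cultures given vehicle only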; details: S. cerevisiae sgs1 mgt1 strain, at 50.0 µM, active compounds read high
How it was run: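 Growth of a repair-deficient yeast mutant was monitored after compound treatment and expressed as inhibition relative to vehicle-treated cultures.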

[4] = NCI Yeast Anticancer Drug Screen. Data for the cln2 rad14 strain (AID 165);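 note: 0% = growth equal to vehicle treated cultures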; details: S. cerevisiae cln2 rad14 strain, at 50.0 µM, active compounds read high
How it was run: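 Strain: cln2 rad14 yeast, altered in cell cycle control and DNA damage repair. Read-out: growth inhibition vs vehicle.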

[5] = NCI Yeast Anticancer Drug Screen. Data for the bub3 strain (AID 167); details: S. cerevisiae bub3 mutant strain, at 50.0 µM, active compounds read high
How it was run: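 Whole-cell yeast assay. The mutant strain was incubated with compounds, and growth inhibition was determined by comparison with vehicle-treated cells.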

[6] = NCI Yeast Anticancer Drug Screen. Data for the mlh1 rad18 strain (AID 175); details: S. cerevisiae mlh1 rad18 strain growth inhibition; at 50.0 µM; active compounds read high
How it was run: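 A repair-deficient yeast strain is exposed to test compound, and growth is scored relative to vehicle-treated controls.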

Measured: growth inhibition

CCC1SCC(C)(C)NC1=O (stereo unspecified)
inactive: [1] 4.9% | [2] 13.4% | [3] -3.85% | [4] -39.2% | [5] 28.8% | [6] 1.4%

O=C(Oc1cccc2ccccc12)c1ccccc1
inactive: [1] -10.4% | [2] 15.6% | [3] -5.2% | [4] -76.2% | [5] 6.25% | [6] -9.45%

NC(=O)N/N=C1\CCCC(OC(=O)c2ccccc2)CC1 (stereo unspecified)
inactive: [1] 2.85% | [2] -27.7% | [3] -16.8% | [4] -20.1% | [5] -1.5% | [6] -20.8%

CC1=NN(C(=O)c2ccc(Cl)cc2)C(=O)/C1=C/c1ccccc1O
inactive: [1] 4.25% | [2] -14.4% | [3] -28.9% | [4] -7.55% | [5] 12.3% | [6] -18.8%

COc1ccc(-c2nc(-c3cc4c(ccc5ccccc54)oc3=O)cs2)cc1
inactive: [1] 24.4% | [2] 18.5% | [3] 1.45% | [4] 15% | [5] 0.9% | [6] -41.5%

CC1(C)CC([NH-])(C(=O)O)CC(C)(C)N1O.CC1(C)CC([NH-])(C(=O)O)CC(C)(C)N1O.[Pt+2]
inactive: [1] -5.65% | [2] -8.75% | [3] -6.5% | [4] -45.6% | [5] -1.05% | [6] -23.8%

CC1(CO)COC(c2ccccc2)=N1 (stereo unspecified)
inactive: [1] 4.65% | [2] 2.85% | [3] 4.55% | [4] -8.9% | [5] -1.3% | [6] 0.75%

CC#CCCCC1(C)CCNC1=S (stereo unspecified)
inactive: [1] 13.8% | [2] 10.2% | [3] 30.5% | [4] 21.9% | [5] 0.8% | [6] 24.6%

COC1(OC)N=C(N)C2(C#N)C(C)CC(=O)N(N(C)C)C12C#N (stereo unspecified)
inactive: [1] 7.15% | [2] 6.1% | [3] -27.4% | [4] -2.7% | [5] -37.4% | [6] -34.9%

CC(C)(O)C(c1ccccc1)S(=O)(=O)O (stereo unspecified)
inactive: [1] -2.5% | [2] -18.6% | [3] -0.3% | [4] -27.4% | [5] -0.45% | [6] 48.5%

CN(C)c1nc(OC2C(C3COC(C)(C)O3)OC3OC(C)(C)OC32)nc(N(C)C)n1 (stereo unspecified)
inactive: [1] 36.9% | [2] -9.65% | [3] 9.65% | [4] 26% | [5] -4.35% | [6] 2.15%

COc1ccc(N2C(=O)CC(c3cc(OC)c(OC)c(OC)c3)CC2=O)cc1
inactive: [1] -3.7% | [2] -20.5% | [3] 10.4% | [4] 3.1% | [5] 8.25% | [6] -2.75%

CCOC(=O)C(CCC#N)(CCC#N)C(C)=O
inactive: [1] -8.5% | [2] -1.65% | [3] -4.7% | [4] -64.8% | [5] 0.15% | [6] 15.1%

CCCCCCCCCCCCCCCCOP(=O)(O)OP(=O)(O)OCC1OC(n2ccc(N)nc2=O)CC1O (stereo unspecified)
inactive: [1] -10.2% | [2] -3.9% | [3] 8.7% | [4] -17.8% | [5] 20.6% | [6] 12.7%

CN(C)C1C=CS(=O)(=O)C1 (stereo unspecified)
inactive: [1] -9.55% | [2] -13.9% | [3] -4.4% | [4] -47.5% | [5] 0.95% | [6] -4.95%

NC(=O)CNCc1ccccc1
inactive: [1] 0.3% | [2] -3.75% | [3] 12.7% | [4] -52% | [5] 0.25% | [6] 4.25%

CN(C)c1ccc(S(=O)(=O)c2ccc(N(C)C)c([N+](=O)[O-])c2)cc1[N+](=O)[O-]
inactive: [1] 24% | [2] -9.65% | [3] -9.8% | [4] 0.45% | [5] 3.65% | [6] -30.9%

C=C1CC[C@H]2C(C)=CC[C@@H]3[C@H](OC(=O)[C@H]3CN(C)C)[C@@H]12
inactive: [1] 8.05% | [2] -4.45% | [3] 1.5% | [4] 32.7% | [5] 26.4% | [6] 16.2%

Cc1c2occc2cc2c1oc(=O)c1cnccc12
inactive: [1] 0.95% | [2] -0.15% | [3] 1.85% | [4] 21.2% | [5] -4.95% | [6] 14.9%

CC1=C(O)C(=O)C(C2=C(O)C(=O)C(C)=C(O)C2=O)=C(O)C1=O
inactive: [1] 5.3% | [2] -12.4% | [3] 24.4% | [4] 10% | [5] 5.8% | [6] 12.6%

Cc1ccc(S(=O)(=O)NCCCN(CCCNS(=O)(=O)c2ccc(C)cc2)S(=O)(=O)c2ccc(C)cc2)cc1
inactive: [1] -8.25% | [2] -10.8% | [3] -5.1% | [4] -70.5% | [5] -19.4% | [6] -12.2%

NN1C(=O)CC(c2cccc(Cl)c2)C1=O (stereo unspecified)
inactive: [1] 1.7% | [2] 4.55% | [3] -2.4% | [4] 21.9% | [5] -2.6% | [6] 32.3%

Cc1nnc(CC#N)n1NC(=O)CC#N
inactive: [1] 3.95% | [2] -3.15% | [3] -2.7% | [4] -18% | [5] 8.65% | [6] 9.95%

CCC(=O)N1C(=O)C(C)C23c4ccccc4C(=O)N2CCCN13 (stereo unspecified)
inactive: [1] 4.35% | [2] -13.1% | [3] -1.8% | [4] 11.1% | [5] 1.8% | [6] 15.8%

CCOC(=O)CCC1CCCO1 (stereo unspecified)
inactive: [1] -3.6% | [2] -19.1% | [3] -19.9% | [4] -4.8% | [5] -6.85% | [6] -1.05%

O=C(COc1cccc(Cl)c1)Nc1cccc(S(=O)(=O)O)c1 (tested in a mixture with another compound)
inactive: [1] 5.15% | [2] -7.65% | [3] -12.8% | [4] -16.6% | [5] 2% | [6] 11.2%

CC1OC(OCc2ccc(-c3ccccc3)cc2)CC(N)C1O (stereo unspecified)
inactive: [1] -1.9% | [2] 28.9% | [3] 24.6% | [4] -6.85% | [5] 29.6% | [6] 2.9%

O=C1Oc2ccccc2C(=O)Oc2ccccc2C(=O)Oc2ccccc2C(=O)Oc2ccccc21
inactive: [1] -43.7% | [2] -38.6% | [3] -24.2% | [4] -8.25% | [5] -22.1% | [6] -29.6%

COc1ccc2[nH]c3c(c2c1)[C@H](c1ccccc1)C[C@@H]1C(=O)N(c2ccccc2)C(=O)[C@H]31
inactive: [1] -5.25% | [2] -6.65% | [3] 1.75% | [4] 0.65% | [5] -8.9% | [6] -7.95%

CCO/C=C1/N=C(Cc2ccccc2)OC1=O
inactive: [1] 18.4% | [2] -2.05% | [3] 7.65% | [4] 23.4% | [5] 3.65% | [6] 13%

O=c1[nH]nc(-c2ccc(Cl)cc2)[nH]1
inactive: [1] 9.35% | [2] -4.25% | [3] -3.85% | [4] -30.1% | [5] -5.8% | [6] -3.9%

O=C(Nc1ccc2ccccc2c1)c1ccc(Cl)cc1
inactive: [1] 4.65% | [2] -9.65% | [3] -15.1% | [4] 7.05% | [5] 31.4% | [6] 1.4%

CC[O-].CC[O-].O=Nc1ccc2cc([O-])ccc2c1.O=Nc1ccc2cc([O-])ccc2c1.[Ti+4]
inactive: [1] 34.9% | [2] 44.9% | [3] 59.5% | [4] 45% | [5] 52.6% | [6] 15.9%

COc1ccc(/C=C(\C#N)c2ccccc2NC(C)=O)cc1
inactive: [1] 6.9% | [2] 7.4% | [3] -2.95% | [4] -42.8% | [5] -10.5% | [6] 19.8%

Cc1cccc(N=N/C(=N\NC(=O)c2cc(Cl)ccc2O)c2ccc(N(CCC#N)CCC#N)cc2C)c1
inactive: [1] 13.7% | [2] -1% | [3] 19.7% | [4] 1.8% | [5] 13.8% | [6] -79.6%

COc1ccccc1NC(=O)CC(=O)N1N=C(N2c3ccccc3Sc3ccccc32)CC1c1ccccc1 (stereo unspecified)
inactive: [1] 2.55% | [2] 3.2% | [3] -2.15% | [4] 22.7% | [5] 12.4% | [6] -66.5%

CC(=O)Oc1ccc(I)cc1C(=O)O
inactive: [1] 5.7% | [2] -29.4% | [3] 1.25% | [4] -12.7% | [5] 6.75% | [6] -11.8%

O=C(NCCc1ccccc1)c1c(O)c2ccccc2[nH]c1=O
inactive: [1] 5.85% | [2] 11.9% | [3] 23.7% | [4] 18.2% | [5] 14.1% | [6] 10%

O=C(O)C(S)c1ccc2ccccc2c1 (stereo unspecified)
inactive: [1] 28.6% | [2] 19.9% | [3] 20.2% | [4] 18.6% | [5] 12.3% | [6] 13.2%

CCC(=O)Nc1ccc(C)cc1C
inactive: [1] 23.7% | [2] 12.9% | [3] 9.8% | [4] 13.7% | [5] 2.6% | [6] 3.45%

CN(C)C(=O)C1CCNCC1
inactive: [1] 2.5% | [2] -2.1% | [3] -4.15% | [4] -9.5% | [5] -11.3% | [6] 3.45%
